Active and inactive are the calls of the source. The calls were made as follows: active = hit-call score of the fitted dose curve at least 0.9, where 1 is the maximum; inactive = score below 0.9.
Tests used:
Conditions in all cases: mRNA level, 48 h; actives raise or lower the signal
[1] = read-out: Interleukin 6 Receptor (IL6R), IL6R (gene 3570); assay: LTEA_HepaRG_IL6R: Life Technologies and Expression Analysis (LTEA) Assay for Interleukin 6 Receptor (IL6R) using HepaRG (AID 2283510)
Summary of the method: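 Cells were thawed, plated and cultured 48 h, then medium was changed to serum-free induction medium. Chemicals were added in duplicate (100 uM top, half-log steps, 0.5% DMSO) for 48 h. Lysates were analyzed by qRT-PCR for IL6R expression.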

[2] = read-out: Potassium channel subfamily K member 1 (KCNK1), KCNK1 (gene 3775); assay: LTEA_HepaRG_KCNK1: Life Technologies and Expression Analysis (LTEA) Assay for Potassium channel subfamily K member 1 (KCNK1) using HepaRG (AID 2283511)
Summary of the method: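 HepaRG, 48 h exposure, 8-pt half-log series top 100 uM, 0.5% DMSO vehicle, duplicates. Readout: KCNK1 transcript by qRT-PCR (Fluidigm array), housekeeping-normalized; bidirectional curve fit relative to DMSO baseline.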

[3] = read-out: Keratin 19 (KRT19), KRT19 (gene 3880); assay: LTEA_HepaRG_KRT19: Life Technologies and Expression Analysis (LTEA) Assay for Keratin 19 (KRT19) using HepaRG (AID 2283512)
Summary of the method: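 Differentiated HepaRG cells in serum-free induction medium, exposed 48 h in duplicate to 8 half-log concentrations up to 100 uM in 0.5% DMSO. KRT19 mRNA by qRT-PCR, normalized to ACTB, GAPDH, POLR2A; bidirectional fit vs DMSO.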

[4] = read-out: JUN Transcription Factor, JUN (gene 3725); assay: LTEA_HepaRG_JUN: Life Technologies and Expression Analysis (LTEA) Assay for JUN Transcription Factor using HepaRG (AID 2283513)
Summary of the method: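 Read-out is JUN transcript level by TaqMan qRT-PCR, normalized to ACTB, GAPDH and POLR2A, after 48 h chemical treatment of HepaRG cells. Concentration-response spanned eight half-log points up to 100 uM in 0.5% DMSO.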

[5] = read-out: Lipase C (LIPC), LIPC (gene 3990); assay: LTEA_HepaRG_LIPC: Life Technologies and Expression Analysis (LTEA) Assay for Lipase C (LIPC) using HepaRG (AID 2283514)
Summary of the method: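 HepaRG, 48 h exposure, 8-pt half-log series from 100 uM in 0.5% DMSO, duplicates. Readout: LIPC mRNA by Fluidigm qRT-PCR, housekeeping-normalized (ACTB/GAPDH/POLR2A). Gain or loss fitted bidirectionally against DMSO baseline.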

[6] = read-out: Lipoprotein lipase (LPL), LPL (gene 4023); assay: LTEA_HepaRG_LPL: Life Technologies and Expression Analysis (LTEA) Assay for Lipoprotein lipase (LPL) using HepaRG (AID 2283515)
Summary of the method: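 HepaRG, 48 h exposure, 8-pt half-log dilutions from 100 uM, 0.5% DMSO vehicle, duplicates; qRT-PCR (Fluidigm array) of LPL mRNA vs housekeeping genes; bidirectional curve fit relative to DMSO baseline.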

[7] = read-out: MicroRNA 122 (MIR122), gene 406906; assay: LTEA_HepaRG_MIR122: Life Technologies and Expression Analysis (LTEA) Assay for MicroRNA 122 (MIR122) using HepaRG (AID 2283516); also: the transcript read is the microRNA miR-122
Summary of the method: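 Human liver HepaRG cultures receive test chemicals for 48 h at eight half-log concentrations from 100 uM. Expression is quantified by qRT-PCR with ACTB/GAPDH/POLR2A normalization and fitted bidirectionally against 0.5% DMSO.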

[8] = read-out: matrix metalloproteinase-10 (MMP10), MMP10 (gene 4319); assay: LTEA_HepaRG_MMP10: Life Technologies and Expression Analysis (LTEA) Assay for matrix metalloproteinase-10 (MMP10) using HepaRG (AID 2283517)
Summary of the method: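 Transcript levels come from Fluidigm qRT-PCR normalized to three housekeeping genes, with curves fitted bidirectionally against 0.5% DMSO. Human HepaRG cells were dosed for 48 hours at concentrations up to 100 uM.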

MYC, MYC (gene 4609) = assay: LTEA_HepaRG_MYC: Life Technologies and Expression Analysis (LTEA) Assay for MYC using HepaRG (AID 2283518)
Summary of the method: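 Differentiated HepaRG cells exposed 48 h in serum-free induction medium to 8 concentrations (top 100 uM, half-log steps; 0.5% DMSO), duplicate. MYC mRNA measured by Fluidigm qRT-PCR, normalized to ACTB, GAPDH, POLR2A; bidirectional fit versus DMSO.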

[9] = read-out: matrix metalloproteinase-3 (MMP3), MMP3 (gene 4314); assay: LTEA_HepaRG_MMP3: Life Technologies and Expression Analysis (LTEA) Assay for matrix metalloproteinase-3 (MMP3) using HepaRG (AID 2283519)
Summary of the method: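 qRT-PCR read-out of MMP3 mRNA (normalised to three housekeeping genes) in HepaRG liver cells after 48 h chemical exposure; 8-point half-log series, top 100 uM, 0.5% DMSO vehicle. Bidirectional curve fitting against DMSO baseline.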

[10] = read-out: Nuclear factor NF-kappa-B p105 subunit (Homo sapiens) (UniProt P19838); assay: LTEA_HepaRG_NFKB1: Life Technologies and Expression Analysis (LTEA) Assay for Nuclear Factor Kappa B Subunit 1 (NFKB1) using HepaRG (AID 2283521);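 also: differentiated human HepaRG liver cells in serum-free induction medium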
Summary of the method: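 NFKB1 transcript was measured by TaqMan qRT-PCR on Fluidigm arrays, normalised to three housekeeping genes and fitted in both directions against 0.5% DMSO. HepaRG cells were dosed in duplicate for 48 h in serum-free induction medium, eight half-log steps from 100 uM.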

[11] = read-out: Protein phosphatase 2A (PPP2R4), PTPA (gene 5524); assay: LTEA_HepaRG_PPP2R4: Life Technologies and Expression Analysis (LTEA) Assay for Protein phosphatase 2A (PPP2R4) using HepaRG (AID 2283522)
Summary of the method: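 Cells were plated, cultured 48 h, switched to serum-free induction medium, then dosed for 48 h (8 points, max 100 uM, 0.5% DMSO). RNA was isolated and PPP2R4 expression measured by TaqMan qRT-PCR.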

[12] = read-out: Phosphatase and tensin (PTEN), PTEN (gene 5728); assay: LTEA_HepaRG_PTEN: Life Technologies and Expression Analysis (LTEA) Assay for Phosphatase and tensin (PTEN) using HepaRG (AID 2283523)
Summary of the method: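 HepaRG, 48 h exposure, 8-pt half-log series from 100 uM top, 0.5% DMSO vehicle, duplicates. Readout: Fluidigm qRT-PCR of PTEN transcript; housekeeping normalization (ACTB, GAPDH, POLR2A). Gain or loss fitted relative to DMSO baseline.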

[13] = read-out: solute carrier (SLC22A1), SLC22A1 (gene 6580); assay: LTEA_HepaRG_SLC22A1: Life Technologies and Expression Analysis (LTEA) Assay for solute carrier (SLC22A1) using HepaRG (AID 2283524)
Summary of the method: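 qRT-PCR readout (TaqMan, Fluidigm arrays) of SLC22A1 transcript, normalized to three housekeeping genes; bidirectional curve fit relative to 0.5% DMSO vehicle. Differentiated human HepaRG cells, 48 h chemical exposure, top concentration 100 uM, half-log steps, eight points.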

[14] = read-out: Pyruvate Dehydrogenase Kinase 4 (PDK4), PDK4 (gene 5166); assay: LTEA_HepaRG_PDK4: Life Technologies and Expression Analysis (LTEA) Assay for Pyruvate Dehydrogenase Kinase 4 (PDK4) using HepaRG (AID 2283525)
Summary of the method: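 HepaRG (human liver line), 48 h chemical exposure, 8-pt half-log CRC top 100 uM, 0.5% DMSO vehicle, duplicates. Readout: TaqMan qRT-PCR of PDK4 mRNA, housekeeping-normalized; gain/loss fit relative to DMSO baseline.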

[15] = read-out: Nuclear factor erythroid 2-related factor 2 (Homo sapiens) (UniProt Q16236); assay: LTEA_HepaRG_NFE2L2: Life Technologies and Expression Analysis (LTEA) Assay for Nuclear factor erythroid 2-related factor 2 (NFE2L2) Transcription Factor using HepaRG (AID 2283527)
Summary of the method: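 HepaRG, 48 h dosing, 8-pt half-log series from 100 uM in 0.5% DMSO, duplicates. Read-out: NFE2L2 mRNA by qRT-PCR (ACTB/GAPDH/POLR2A normalization). Bidirectional curve fit vs DMSO baseline.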

[16] = read-out: succinate dehydrogenase complex iron sulfur subunit B (SDHB), SDHB (gene 6390); assay: LTEA_HepaRG_SDHB: Life Technologies and Expression Analysis (LTEA) Assay for succinate dehydrogenase complex iron sulfur subunit B (SDHB) using HepaRG (AID 2283528)
Summary of the method: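 SDHB transcript level read by TaqMan qRT-PCR, housekeeping-normalised (ACTB, GAPDH, POLR2A), after 48 h chemical treatment of plated HepaRG cells; eight concentrations top 100 uM, half-log steps, 0.5% DMSO, duplicates; fitted both directions against DMSO.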

[17] = read-out: Signal transducer and activator of transcription 3 (Homo sapiens) (UniProt P40763); assay: LTEA_HepaRG_STAT3: Life Technologies and Expression Analysis (LTEA) Assay for Signal transducer and activator of transcription (STAT3) using HepaRG (AID 2283529)
Summary of the method: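 HepaRG, 48 h exposure, 8-pt half-log series (top 100 uM), 0.5% DMSO vehicle, duplicates. Readout: STAT3 transcript by Fluidigm qRT-PCR, housekeeping-normalized; bidirectional fit vs DMSO baseline.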

[18] = read-out: NAD(P)H dehydrogenase [quinone] 1 (NQO1), NQO1 (gene 1728); assay: LTEA_HepaRG_NQO1: Life Technologies and Expression Analysis (LTEA) Assay for NAD(P)H dehydrogenase [quinone] 1 (NQO1) using HepaRG (AID 2283526)
Summary of the method: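 Transcript induction or suppression is quantified by qRT-PCR in human HepaRG liver cells dosed for 48 hours. Eight half-log concentrations topping at 100 uM are used, with 0.5% DMSO as vehicle and baseline.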

[19] = read-out: Paternally Expressed 10 (PEG10), PEG10 (gene 23089); assay: LTEA_HepaRG_PEG10: Life Technologies and Expression Analysis (LTEA) Assay for Paternally Expressed 10 (PEG10) using HepaRG (AID 2283520)
Summary of the method: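 Human HepaRG cultures are dosed for 48 h across an eight-point half-log series starting at 100 uM, with 0.5% DMSO as vehicle and baseline. Gain or loss of PEG10 transcript is measured by qRT-PCR and fitted in both directions.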

Measured: AC50

Nuclear factor erythroid 2-related factor 2 (Homo sapiens), sequence (Q16236 whole entry, looked up): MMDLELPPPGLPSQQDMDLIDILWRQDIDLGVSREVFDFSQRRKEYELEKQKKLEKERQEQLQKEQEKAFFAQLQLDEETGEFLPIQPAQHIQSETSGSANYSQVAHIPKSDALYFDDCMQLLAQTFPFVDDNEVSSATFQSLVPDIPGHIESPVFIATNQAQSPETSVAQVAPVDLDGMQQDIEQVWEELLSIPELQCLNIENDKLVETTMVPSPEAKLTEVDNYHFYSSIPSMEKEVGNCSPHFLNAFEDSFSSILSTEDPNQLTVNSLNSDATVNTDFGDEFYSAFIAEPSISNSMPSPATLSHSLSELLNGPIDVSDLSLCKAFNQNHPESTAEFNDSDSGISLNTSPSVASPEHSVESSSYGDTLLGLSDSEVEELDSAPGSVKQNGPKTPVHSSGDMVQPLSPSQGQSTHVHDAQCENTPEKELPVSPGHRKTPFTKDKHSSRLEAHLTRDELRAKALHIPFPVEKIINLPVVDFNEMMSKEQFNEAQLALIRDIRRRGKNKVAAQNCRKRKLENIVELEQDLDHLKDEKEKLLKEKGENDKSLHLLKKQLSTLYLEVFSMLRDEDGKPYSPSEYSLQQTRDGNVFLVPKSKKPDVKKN
Signal transducer and activator of transcription 3 (Homo sapiens), sequence (P40763 whole entry, looked up): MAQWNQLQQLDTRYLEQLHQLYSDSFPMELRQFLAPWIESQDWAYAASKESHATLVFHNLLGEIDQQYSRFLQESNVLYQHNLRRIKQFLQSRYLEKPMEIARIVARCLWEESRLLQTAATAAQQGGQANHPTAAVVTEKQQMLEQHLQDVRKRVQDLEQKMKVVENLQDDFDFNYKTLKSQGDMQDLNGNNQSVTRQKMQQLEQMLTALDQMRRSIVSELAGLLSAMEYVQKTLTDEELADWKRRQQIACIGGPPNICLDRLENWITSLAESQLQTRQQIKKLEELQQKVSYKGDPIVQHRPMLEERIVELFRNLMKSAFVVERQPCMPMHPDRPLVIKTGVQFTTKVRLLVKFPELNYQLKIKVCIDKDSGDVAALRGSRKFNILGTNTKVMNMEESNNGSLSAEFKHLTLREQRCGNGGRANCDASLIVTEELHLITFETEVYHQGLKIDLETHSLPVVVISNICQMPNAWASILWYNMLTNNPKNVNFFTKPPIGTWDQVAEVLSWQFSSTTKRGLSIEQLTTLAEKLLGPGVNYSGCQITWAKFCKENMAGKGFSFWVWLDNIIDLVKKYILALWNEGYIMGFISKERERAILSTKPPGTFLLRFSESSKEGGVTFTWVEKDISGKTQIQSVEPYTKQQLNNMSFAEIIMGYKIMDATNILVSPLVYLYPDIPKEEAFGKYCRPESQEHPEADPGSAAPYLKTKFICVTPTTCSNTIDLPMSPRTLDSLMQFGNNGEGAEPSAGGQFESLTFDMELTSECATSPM
Nuclear factor NF-kappa-B p105 subunit (Homo sapiens), sequence (P19838 whole entry, looked up): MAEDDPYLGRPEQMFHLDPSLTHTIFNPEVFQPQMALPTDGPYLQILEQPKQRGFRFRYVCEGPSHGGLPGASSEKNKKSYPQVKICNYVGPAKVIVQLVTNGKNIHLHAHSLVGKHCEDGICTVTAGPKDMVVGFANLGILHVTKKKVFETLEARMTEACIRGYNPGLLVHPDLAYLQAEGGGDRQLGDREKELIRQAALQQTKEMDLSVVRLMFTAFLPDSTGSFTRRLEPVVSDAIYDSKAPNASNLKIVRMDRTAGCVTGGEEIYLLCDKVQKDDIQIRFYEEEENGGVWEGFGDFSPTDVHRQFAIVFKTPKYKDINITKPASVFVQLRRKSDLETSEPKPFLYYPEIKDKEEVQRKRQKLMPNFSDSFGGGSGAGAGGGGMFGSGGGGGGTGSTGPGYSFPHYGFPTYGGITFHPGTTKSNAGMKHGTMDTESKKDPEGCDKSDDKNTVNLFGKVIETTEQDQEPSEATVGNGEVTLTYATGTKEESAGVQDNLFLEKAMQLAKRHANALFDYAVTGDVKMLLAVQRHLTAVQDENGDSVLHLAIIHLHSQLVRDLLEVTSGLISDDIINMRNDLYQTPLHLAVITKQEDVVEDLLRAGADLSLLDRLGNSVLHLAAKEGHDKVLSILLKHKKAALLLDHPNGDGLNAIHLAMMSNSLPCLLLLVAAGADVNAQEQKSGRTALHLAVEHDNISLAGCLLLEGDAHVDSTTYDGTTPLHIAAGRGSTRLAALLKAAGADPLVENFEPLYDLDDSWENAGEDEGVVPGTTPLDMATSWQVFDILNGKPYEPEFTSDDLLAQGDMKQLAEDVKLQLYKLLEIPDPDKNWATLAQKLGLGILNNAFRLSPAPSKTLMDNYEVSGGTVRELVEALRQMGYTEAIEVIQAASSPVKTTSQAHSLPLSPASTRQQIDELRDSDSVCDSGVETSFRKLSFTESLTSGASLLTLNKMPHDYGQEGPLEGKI

CC(C)(OOC(C)(C)c1ccccc1)c1ccccc1
not listed: [18] | [19]
inactive: all other assays above

c1ccc(NNc2ccccc2)cc1
not listed: [19]
inactive: all other assays above

CN(C)c1ccccc1
not listed: [10] | [18]
inactive: all other assays above

O=P(OCCCl)(OCCCl)OCCCl
active: [9] 67.3 µM | [11] 50 µM
not listed: [10] | [18]
inactive: all other assays above

[As]#[In]
not listed: [18] | [19]
inactive: all other assays above

COC(=O)c1ccccc1N
not listed: [19]
inactive: all other assays above

CNC(=O)Oc1cccc2c1OC(C)(C)C2
active: [14] 4.56 µM
not listed: [10] | [18]
inactive: all other assays above
